Laboratory results as given in PubChem BioAssay (NCI).
This is part of a sample that, as a whole, favours compounds with a hit. Of some 83,000 tested, about 20% had one in any assay.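 Growth was measured after 48 h exposure to one concentration of compound in 96-well plates. Values under 10 count as active.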 The source made the active and inactive calls.

Columns and labels:
Assay in all cases: NCI-60 one-dose screen, 48 h (100 = growth as untreated, 0 = no growth, -100 = all killed)
Conditions in all cases: 10 µM unless noted
BT-549 breast = system: BT-549 breast
MDA-MB-435 melanoma = system: MDA-MB-435 melanoma
SW-620 colon = system: SW-620 colon
MCF7 breast = system: MCF7 breast
HCT-116 colon = system: HCT-116 colon
HCC-2998 colon = system: HCC-2998 colon
KM12 colon = system: KM12 colon

Measured: growth

COc1ccc(Cc2cc(-c3ccccc3)nn(Cc3ccccc3)c2=O)cc1OC
inactive: BT-549 breast 14.7% | MDA-MB-435 melanoma 43.9% | SW-620 colon 41% | MCF7 breast 19.9% | HCT-116 colon 15% | HCC-2998 colon 60.5% | KM12 colon 35.2%

Cc1nnc(-n2c(O)cc(=O)n(-c3ccccc3)c2=S)nc1/C=C/c1ccc(N(C)C)cc1
inactive: BT-549 breast 63.1% | MDA-MB-435 melanoma 24.8% | SW-620 colon 67.2% | MCF7 breast 21.6% | HCT-116 colon 56.1% | HCC-2998 colon 63.7% | KM12 colon 47.9%

NC(=O)CCC(C(=O)O)N1C(=O)c2ccc(O)cc2C1=O (stereo not drawn)
inactive: BT-549 breast 101% | MDA-MB-435 melanoma 94% | SW-620 colon 111% | MCF7 breast 105% | HCT-116 colon 109% | KM12 colon 103%

Cn1c(-c2ccc(Br)cc2)c(O)c(=O)c2c(F)cccc21
inactive: BT-549 breast 70.6% | MDA-MB-435 melanoma 67.8% | SW-620 colon 51% | MCF7 breast 37.1% | HCT-116 colon 35.1% | HCC-2998 colon 64.5%

CN(C)c1ccc(Nc2cc(-c3cccc(OC(F)(F)F)c3)nc3ccc(N4CCCC4)cc23)cc1
inactive: HCC-2998 colon 91.1%
active: BT-549 breast -49.6% | MDA-MB-435 melanoma -73.6% | SW-620 colon -48.1% | MCF7 breast -14.7% | HCT-116 colon -31.2% | KM12 colon -45.5%

O=C(OCc1ccc2cccc(O)c2n1)N1CCN(C(=O)c2cc3cc(F)ccc3[nH]2)CC1
active: BT-549 breast -57.4% | MDA-MB-435 melanoma -89.8% | SW-620 colon -62.8% | MCF7 breast -28% | HCC-2998 colon -4.94% | KM12 colon -48.1%

COc1cc(CNC(=O)CCCC/C=C/C(C)C)ccc1OCc1nnc(Nc2ccc([N+](=O)[O-])cc2)o1
inactive: BT-549 breast 108% | MDA-MB-435 melanoma 71.9% | SW-620 colon 67.3% | MCF7 breast 55.2% | HCT-116 colon 24.6% | HCC-2998 colon 83.6% | KM12 colon 71.6%

CCN(CC)CCCN1C(=O)c2c(c(C)c3c(oc4cc(O)ccc43)c2C)C1=O
inactive: BT-549 breast 94.8%
active: MDA-MB-435 melanoma -61.1% | SW-620 colon -36% | MCF7 breast -69.2% | HCT-116 colon -76.4% | HCC-2998 colon -88.9% | KM12 colon -59.3%

O=C1/C(=C/c2ccc(Cl)cc2)COc2ccc(O)c(O)c21
active: BT-549 breast 5.45% | MDA-MB-435 melanoma 1.56% | SW-620 colon -9.64% | MCF7 breast 9.76% | HCT-116 colon 0.395% | HCC-2998 colon 5.98%

C#CCn1cnc2c(Nc3cccc(NC(=O)C=C)c3)ncnc21
inactive: BT-549 breast 71.5% | MDA-MB-435 melanoma 82.6% | SW-620 colon 99.6% | MCF7 breast 80.1% | HCT-116 colon 85.1% | HCC-2998 colon 105%

O=C(CSc1nc2sc3c(c2c(=O)n1-c1ccccc1)CCCCC3)N/N=C/c1ccc(F)cc1
active: HCT-116 colon -26.2%
inactive: BT-549 breast 48.4% | MDA-MB-435 melanoma 70% | SW-620 colon 53% | MCF7 breast 26.8% | KM12 colon 42.6%

CC1=C(CCC(C)N(C)Cc2ccc(OCCCN3CCCC3)cc2)C(C)(C)CCC1 (stereo not drawn)
inactive: BT-549 breast 55.6% | SW-620 colon 21.3% | HCT-116 colon 10.7% | KM12 colon 27.6%
active: MDA-MB-435 melanoma -77.9% | MCF7 breast -33.3% | HCC-2998 colon -31%

O=C(CSc1nc(-c2ccccc2)[nH]c1S(=O)(=O)c1ccccc1)NC1CC1
inactive: BT-549 breast 105% | MDA-MB-435 melanoma 108% | SW-620 colon 104% | MCF7 breast 65.2% | HCT-116 colon 94.2% | KM12 colon 100%

Cc1ccc2c(n1)C(=O)c1[nH]c3ccccc3c1C2=O
active: MDA-MB-435 melanoma -87.6%
inactive: BT-549 breast 58.5% | SW-620 colon 48.3% | MCF7 breast 31.2% | HCT-116 colon 22% | KM12 colon 37%

C=CC(=O)NCc1ccc(Nc2nccc(-c3ccc(N4CCCC4)c(C#N)c3)n2)cc1
active: BT-549 breast -10.3%
inactive: MDA-MB-435 melanoma 10.1% | SW-620 colon 43.9% | MCF7 breast 14.3% | HCT-116 colon 22.2% | HCC-2998 colon 71.3% | KM12 colon 35.2%

O=C(c1ccccc1)C1C(=O)N2C(=S)N(c3ccccc3)C(=O)C2C1c1ccc(Cl)cc1 (stereo not drawn)
inactive: BT-549 breast 88.6% | MDA-MB-435 melanoma 105% | SW-620 colon 102% | MCF7 breast 65.2% | HCT-116 colon 96.6% | HCC-2998 colon 94.8%
